Source: PubChem BioAssay (Broad Institute)
Hedgehog inh: Hedgehog pathway signaling inhibitors, primary screen, luminescence, Shh-LIGHT2 cells, Gli-luciferase. Shh-LIGHT2 Gli-luciferase reporter, 30 h. inhibition, % (test concentration not listed). AID 2313, 2010. 22,000 tested, 2.1% active;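 active means mean inhibition across valid replicates above about 65%, limit read from the data; inconclusive means mean under the limit, yet half or more replicates past it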;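 further: pathway switched on by Shh-conditioned medium diluted 1 in 25 in low serum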
PD-1 reversal: activators reversing PD-1 mediated T-cell inhibition, primary screen, luminescence, primary human CD4 T cells, PD-L1 beads. AID 2316, 2010. activation, % (concentration not given with the values). 29,000 tested, under 10 active. CellTiter-Glo 96 h; call rule not given here;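 further: 0% = median vehicle wells and 100% = positive control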
YB-1 expression: inhibitors of YB-1 gene expression, primary screen, cell-based, fluorescence; 30,000 tested, 0.37% active; AID 434959, 2010; U2OS, qRT-PCR YB-1 vs CDIP delta delta Cp, 16 h; active compounds read high; zero = DMSO, each unit about twofold; delta delta Cp (YB-1 minus CDIP) (test concentration not listed);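 active means delta delta Cp rounded down to an integer at or above 3, about 3 SD of DMSO wells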;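 further: higher means less YB-1 transcript or more CDIP transcript relative to DMSO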
MITF inh: inhibitors of MITF, primary screen, MITF inhibitor project, cell-based, luminescence. TRPM1 promoter luciferase, 24 h. inhibition, % (test concentration not listed). 37,000 tested, 0.28% active. AID 2240, 2010; in the data active means inhibition above about 85%; inconclusive means no clear call, values can overlap the other calls; inactive means below about 68%;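 further: human melanocyte line stably carrying TRPM1 promoter luciferase reporter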
NOMO-1 viab: NOMO-1 AML cell viability reduction, primary screen, STK33 inhibitor project, CellTiter-Glo luminescence; NOMO-1 AML viability, 72 h; AID 2330, 2010; inhibition, % (concentration not given with the values); 37,000 tested, 7.5% active; in the data active means inhibition above about 80%; inconclusive means no clear call, values can overlap the other calls
An asterisk follows results filed as active; ? = inconclusive; / = not tested or not shown; ! = not active in a repeat. A selection: hits, their analogues and other compounds. The true share with any hit is near 7.4%.

SMILES	Hedgehog inh	PD-1 reversal	YB-1 expression	MITF inh	NOMO-1 viab
COc1ccc(CN(C)C[C@H]2Oc3ccc(NC(=O)Nc4ccc(C(F)(F)F)cc4)cc3C(=O)N([C@H](C)CO)C[C@@H]2C)cc1	26	-5	0.1	-9	104*
COc1ccc(C(Nc2ccccn2)c2cc(Cl)c3cccnc3c2O)cc1[N+](=O)[O-] (centres undefined)	/	/	/	45	113*
C[C@@H]1CN([C@H](C)CO)C(=O)c2cccc(NC(=O)CCCCCC(=O)Nc3ccccc3N)c2O[C@H]1CN(C)CC1CC1	/	0	0.15	13	122*
C[C@@H]1CN([C@H](C)CO)C(=O)Cc2cc(NC(=O)Nc3ccc(F)cc3)ccc2O[C@H]1CN(C)CC1CC1	-20	/	-0.12	4	0
O=C(CN1CC(=O)Oc2ccccc21)Nc1ccc(O)cc1	27	-4	0.18	-10	111*
C=C1C(=O)O[C@H]2[C@H]1[C@@H](OC(=O)/C(C)=C\C)C(OC(C)=O)/C(C(=O)OC)=C\CC[C@@]1(C)O[C@H]21 (some centres undefined)	-72	-13	2.2	53	109*
C[C@@H]1CCCCO[C@@H](CN(C)CC2CC2)[C@@H](C)CN([C@H](C)CO)C(=O)c2cc(NC(=O)CCCN(C)C)ccc2O1	-19	1	-0.5	-11	8
Cc1noc(C)c1NC(=O)Nc1ccc2c(c1)CC(=O)N([C@@H](C)CO)C[C@H](C)[C@H](CN(C)Cc1ccc(Cl)c(Cl)c1)O2	22	0	0.59	-36	114*
Cc1ccc(S(=O)(=O)Nc2ccc3c(c2)CC(=O)N([C@H](C)CO)C[C@@H](C)[C@@H](CN(C)CC2CCCCC2)O3)cc1	-2	-5	0.18	1	97*
C[C@H]1CN([C@@H](C)CO)C(=O)Cc2cc(NC(=O)Nc3ccccc3)ccc2O[C@H]1CN(C)Cc1ccc(-c2ccccc2)cc1	-32	2	1.1	-17	-21
CCOC(=O)CSc1ncc(-c2ccccc2)nn1	/	1	/	-23	-22
CC(=O)c1cccc(NC(=O)CN(Cc2ccc(Cl)cc2)S(C)(=O)=O)c1	/	1	/	-9	5
C[C@H]1CN([C@@H](C)CO)C(=O)c2cc(NC(=O)Nc3ccccc3)ccc2O[C@@H]1CN(C)Cc1ccc(Oc2ccccc2)cc1	-4	2	-0.39	12	97*
COc1ccccc1-c1coc2cc(OC)c(OC)c(OC)c2c1=O	-30	/	-0.25	-17	4
COc1ccc(NC(=O)C(C)N(c2ccc(Cl)cc2)S(C)(=O)=O)c(OC)c1 (centres undefined)	/	/	/	-6	-13
Cc1cc(C)nc(SCC(O)COc2ccc(Cl)cc2)n1 (centres undefined)	/	/	/	-5	-3
COc1ccc(S(=O)(=O)Nc2cccc3c2O[C@H](CN(C)Cc2ccc(C(=O)Nc4ccccc4N)cc2)[C@@H](C)CN([C@H](C)CO)C3=O)cc1	/	0	0.14	4	55
COc1ccc(C(=O)CC2(O)C(=O)N(Cc3ccccc3Cl)c3ccc(Cl)cc32)cc1OC (centres undefined)	/	-2	/	52	90*
Cc1ccc(S(=O)(=O)N(C)C[C@@H]2Oc3ccc(NC(=O)Nc4ccccc4)cc3CC(=O)N([C@H](C)CO)C[C@@H]2C)cc1	-2	/	-0.059	31	100*
COc1ccc(NC(=O)Nc2cccc3c2O[C@@H](CN(C)Cc2ccc4c(c2)OCO4)[C@H](C)CN([C@@H](C)CO)C3=O)cc1	-41	-5	-0.19	30	115*
Cc1ccc(S(=O)(=O)Nc2cccc3c2O[C@@H](CN(C)Cc2ccc(C(=O)Nc4ccccc4N)cc2)[C@@H](C)CN([C@H](C)CO)C3=O)cc1	/	0	-0.1	30	137*
Cc1noc(C)c1S(=O)(=O)Nc1cccc2c1O[C@@H](CN(C)Cc1ccc(Oc3ccccc3)cc1)[C@@H](C)CN([C@H](C)CO)C2=O	-1	-2	2	10	50
O=C1CSC(=S)N1CCc1ccc(Cl)cc1	6	0	0.28	9	113*
COc1cccc(-c2cc(=O)c3cc(OC)ccc3o2)c1	-142	/	0.19	93*	59
COc1ccc(C(=O)c2ccccc2)cc1	/	-1	-0.076	-19	-14
SMILES	Hedgehog inh	PD-1 reversal	YB-1 expression	MITF inh	NOMO-1 viab
C[C@@H]1CN([C@@H](C)CO)C(=O)Cc2cc(NC(=O)Nc3ccc(C(F)(F)F)cc3)ccc2O[C@@H]1CN(C)C(=O)Nc1ccc(F)cc1	-2	-3	-0.11	23	115*
COc1ccc(CN(C)C[C@@H]2Oc3ccc(NC(=O)Nc4cccc5ccccc45)cc3CC(=O)N([C@@H](C)CO)C[C@@H]2C)cc1	69*	/	0.11	-8	25
COc1ccc(NC(=O)Nc2cccc3c2O[C@H](CN(C)Cc2ccc(Cl)c(Cl)c2)[C@@H](C)CN([C@H](C)CO)C3=O)cc1	4	-6	-0.16	-8	103*
COc1ccc(NC(=O)Nc2cccc3c2O[C@H](CN(C)Cc2ccccc2)[C@H](C)CN([C@@H](C)CO)C3=O)cc1	-37	2	-0.079	-17	33
CC(C)NC(=O)N(C)C[C@@H]1Oc2ccc(NC(=O)Nc3ccc(C(F)(F)F)cc3)cc2C(=O)N([C@H](C)CO)C[C@H]1C	/	0	0.58	-4	5
C[C@@H]1CCCCO[C@@H](CN(C)C(=O)C2CCCCC2)[C@@H](C)CN([C@H](C)CO)C(=O)c2cc(NC(=O)Nc3cccc4ccccc34)ccc2O1	/	-1	-0.12	23	33
CCCNC(=O)[C@@H]1c2ccccc2C(=O)N(Cc2ccccc2OC)[C@H]1c1ccc(CO)cc1	/	/	-0.072	/	/
Cc1ccc([N+](=O)[O-])cc1N(CC(=O)Nc1ccc(I)cc1)S(C)(=O)=O	/	0	/	10	121*
O=C(/C=C/Sc1ccc(Cl)cc1)c1ccccc1	-6	-6	0.21	-2	123*
O=C(OC[C@H]1O[C@@H](Oc2ccc(O)cc2)[C@H](O)[C@@H](O)[C@@H]1O)c1ccc(O)cc1	2	/	0.42	/	/
O=C(CCc1nc2ccccc2[nH]1)Nc1cccc(C(F)(F)F)c1	/	/	/	-4	-3
C[C@@H]1CN([C@H](C)CO)C(=O)Cc2cc(NC(=O)C3CCCCC3)ccc2O[C@@H]1CN(C)Cc1ccc(Oc2ccccc2)cc1	70*	-5	0.11	39	72
